Some structures have more than one record in an assay (separate samples or runs), and their calls can disagree. The source made the active and inactive calls. The calls were made as follows: active = hit-call score of the fitted dose curve at least 0.9, where 1 is the maximum; inactive = score below 0.9.
Legend:
[1] = read-out: Transforming growth factor beta 1 (TGFb1), TGFB1 (gene 7040); assay: BSK_KF3CT_TGFb1: BioMAP Diversity Plus: KF3CT Assay for Transforming growth factor beta 1 (TGFb1) Biomarker Activity (AID 2283072); details: primary human keratinocytes with fibroblasts; actives raise or lower the signal
Summary of the method: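 Human keratinocyte plus foreskin fibroblast primary co-culture, dosed with chemical for 24 h. TGF-b1 quantified by ELISA. Activity fitted bidirectionally against DMSO negative control as baseline.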

[2] = read-out: Matrix Metallopeptidase 9 (MMP9), MMP9 (gene 4318); assay: BSK_KF3CT_MMP9: BioMAP Diversity Plus: KF3CT Assay for Matrix Metallopeptidase 9 (MMP9) Biomarker Activity (AID 2283074); details: primary human keratinocytes with fibroblasts; actives raise or lower the signal;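 as to AC50: MMP9 protein level quantified by ELISA in the co-culture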
Summary of the method: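 Human keratinocyte and foreskin fibroblast co-culture exposed to chemicals for 24 h; MMP9 biomarker measured by ELISA, bidirectional fitting relative to DMSO; cytotoxicity tracked by SRB total protein staining in parallel cultures.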

[3] = read-out: urokinase plasminogen activator (uPA), PLAU (gene 5328); assay: BSK_KF3CT_uPA: BioMAP Diversity Plus: KF3CT Assay for urokinase plasminogen activator (uPA) Biomarker Activity (AID 2283075); details: primary human keratinocytes with fibroblasts; actives raise or lower the signal
Summary of the method: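 Primary human keratinocyte/foreskin fibroblast co-culture exposed to chemical; uPA measured by ELISA at 24 h. Bidirectional fit versus DMSO, with parallel SRB total-protein staining for cytotoxicity.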

[4] = read-out: CD40, CD40 (gene 958); assay: BSK_LPS_CD40: BioMAP Diversity Plus: LPS Assay for CD40 Biomarker Activity (AID 2283076); details: primary human HUVEC with PBMC; actives raise or lower the signal
Summary of the method: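 Using a multiplexed primary human co-culture (umbilical vein endothelium plus PBMC), CD40 was read by ELISA 24 h after dosing, with cytotoxicity tracked by sulforhodamine B staining of parallel cultures and activity fitted bidirectionally versus DMSO.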

[5] = read-out: E-selectin (Homo sapiens) (UniProt P16581); assay: BSK_LPS_Eselectin: BioMAP Diversity Plus: LPS Assay for Eselectin Biomarker Activity (AID 2283077); details: primary human HUVEC with PBMC; actives raise or lower the signal
Summary of the method: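 Dose chemical onto LPS-driven HUVEC/PBMC co-culture; after 24 h, run ELISA for E-selectin; fit up- and down-going responses relative to DMSO control.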

[6] = read-out: Interleukin-8 (IL8), CXCL8 (gene 3576); assay: BSK_LPS_IL8: BioMAP Diversity Plus: LPS Assay for Interleukin-8 (IL8) Biomarker Activity (AID 2283078); details: primary human HUVEC with PBMC; actives raise or lower the signal
Summary of the method: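 In this LPS system, chemical-treated human umbilical vein endothelium/PBMC co-cultures were harvested at 24 h for IL-8 ELISA.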

[7] = BSK_LPS_SRB: Viability Assessment in the BioMAP Diversity Plus: LPS Assay (AID 2283079); details: primary human HUVEC with PBMC;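 also: total protein by sulforhodamine B absorbance as a cytotoxicity measure; measured one day after compound addition; fitted in both directions against DMSO so loss or gain of signal counts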
Summary of the method: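 Cytotoxicity endpoint in human endothelial–PBMC co-culture: 24 h exposure, then SRB (0.1%) staining, 560 nm read.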

[8] = read-out: Interleukin-1 alpha (IL1a), IL1A (gene 3552); assay: BSK_LPS_IL1a: BioMAP Diversity Plus: LPS Assay for Interleukin-1 alpha (IL1a) Biomarker Activity (AID 2283080); details: primary human HUVEC with PBMC; actives raise or lower the signal
Summary of the method: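 Primary human HUVEC and PBMC co-culture stimulated with LPS is dosed and harvested at 24 h. Both increases and decreases in ELISA-measured IL-1a are scored relative to DMSO.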

[9] = read-out: Monocyte Chemoattractant Protein-1 (MCP1), CCL2 (gene 6347); assay: BSK_LPS_MCP1: BioMAP Diversity Plus: LPS Assay for Monocyte Chemoattractant Protein-1 (MCP1) Biomarker Activity (AID 2283081); details: primary human HUVEC with PBMC; actives raise or lower the signal;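 as to AC50: secreted MCP-1 protein quantified by ELISA in culture supernatant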
Summary of the method: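 Values derive from bidirectional fitting against DMSO of ELISA-measured MCP-1 in a human primary endothelial and mononuclear cell co-culture, 24 h after chemical addition under LPS activation.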

[10] = read-out: Macrophage colony-stimulating factor (MCSF), CSF1 (gene 1435); assay: BSK_LPS_MCSF: BioMAP Diversity Plus: LPS Assay for Macrophage colony-stimulating factor (MCSF) Biomarker Activity (AID 2283083); details: primary human HUVEC with PBMC; actives raise or lower the signal
Summary of the method: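 Bidirectional fit versus DMSO of ELISA-measured M-CSF in co-cultured human umbilical vein endothelial cells and PBMC, sampled 24 h after dosing.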

[11] = read-out: Tissue Factor, F3 (gene 2152); assay: BSK_LPS_TissueFactor: BioMAP Diversity Plus: LPS Assay for Tissue Factor Biomarker Activity (AID 2283084); details: primary human HUVEC with PBMC; actives raise or lower the signal
Summary of the method: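 Read-out: CD142 ELISA, 24 h. System: LPS-driven human endothelial/PBMC co-culture. Analysis: up- or down-signal fitted against DMSO.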

[12] = read-out: Tumor necrosis factor (Homo sapiens) (UniProt P01375); assay: BSK_LPS_TNFa: BioMAP Diversity Plus: LPS Assay for Tumour Necrosis Factor alpha (TNFa) Biomarker Activity (AID 2283085); details: primary human HUVEC with PBMC; actives raise or lower the signal
Summary of the method: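 Human umbilical vein endothelial cells co-cultured with PBMC were exposed to test chemical and TNFa measured by ELISA 24 h after dosing. Bidirectional curve fitting was done relative to DMSO as negative control and baseline.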

[13] = read-out: Vascular cell adhesion molecule 1 (VCAM1), VCAM1 (gene 7412); assay: BSK_LPS_VCAM1: BioMAP Diversity Plus: LPS Assay for Vascular cell adhesion molecule 1 (VCAM1) Biomarker Activity (AID 2283086); details: primary human HUVEC with PBMC; actives raise or lower the signal
Summary of the method: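 Human umbilical vein endothelial cells co-cultured with peripheral blood mononuclear cells under LPS stimulation were exposed to test chemical for 24 h. VCAM-1 levels were then measured by ELISA, with bidirectional curve fitting relative to DMSO as negative control and baseline.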

[14] = read-out: CD38, CD38 (gene 952); assay: BSK_SAg_CD38: BioMAP Diversity Plus: SAg Assay for CD38 Biomarker Activity (AID 2283087); details: primary human HUVEC with PBMC; actives raise or lower the signal
Summary of the method: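 Fluorescence ELISA of cell-surface CD38 served as the read-out, with either increase or decrease fitted against DMSO controls. Cells were a human umbilical vein endothelium plus PBMC co-culture under SEB/TSST-1 stimulation, measured 24 h after dosing.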

[15] = read-out: CD40, CD40 (gene 958); assay: BSK_SAg_CD40: BioMAP Diversity Plus: SAg Assay for CD40 Biomarker Activity (AID 2283088); details: primary human HUVEC with PBMC; actives raise or lower the signal
Summary of the method: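 Endpoint derived by fitting increases or decreases versus DMSO controls. CD40 is detected by fluorescence ELISA in a human vascular co-culture of endothelium and PBMC at 24 h.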

[16] = read-out: CD69, CD69 (gene 969); assay: BSK_SAg_CD69: BioMAP Diversity Plus: SAg Assay for CD69 Biomarker Activity (AID 2283089); details: primary human HUVEC with PBMC; actives raise or lower the signal;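 as to AC50: cell surface CD69 protein quantified by ELISA with fluorescence detection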
Summary of the method: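 ELISA, fluorescence read-out: CD69 on human umbilical vein endothelial cell + PBMC co-culture, 24 h post-dosing. Gain or loss of signal fitted bidirectionally against DMSO baseline.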

[17] = read-out: Monocyte Chemoattractant Protein-1 (MCP1), CCL2 (gene 6347); assay: BSK_SAg_MCP1: BioMAP Diversity Plus: SAg Assay for Monocyte Chemoattractant Protein-1 (MCP1) Biomarker Activity (AID 2283090); details: primary human HUVEC with PBMC; actives raise or lower the signal
Summary of the method: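 MCP-1 levels in the endothelial–PBMC SAg co-culture were quantified by ELISA at 24 h post-dosing; both increases and decreases versus DMSO scored. Cytotoxicity monitored by SRB total protein in parallel cultures.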

[18] = read-out: E-selectin (Homo sapiens) (UniProt P16581); assay: BSK_SAg_Eselectin: BioMAP Diversity Plus: SAg Assay for Eselectin Biomarker Activity (AID 2283091); details: primary human HUVEC with PBMC; actives raise or lower the signal
Summary of the method: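 Endpoint values derive from bidirectional fitting relative to DMSO, using ELISA-measured E-selectin in a human vascular co-culture (umbilical vein endothelium plus PBMC) sampled 24 h after dosing.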

[19] = BSK_LPS_PGE2: BioMAP Diversity Plus: LPS Assay for Prostaglandin E2 (PGE2) Biomarker Activity (AID 2283082); details: primary human HUVEC with PBMC; actives raise or lower the signal
Summary of the method: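 HUVEC plus PBMC co-culture stimulated with LPS; secreted PGE2 quantified by ELISA 24 h after chemical dosing. Activity fitted bidirectionally against DMSO as negative control and baseline; parallel SRB total-protein staining served as cytotoxicity check.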

[20] = read-out: C-C motif chemokine 2 (Homo sapiens) (UniProt P13500); assay: BSK_KF3CT_MCP1: BioMAP Diversity Plus: KF3CT Assay for Monocyte Chemoattractant Protein 1 (MCP1/CCL2) Biomarker Activity (AID 2283073); details: primary human keratinocytes with fibroblasts; actives raise or lower the signal
Summary of the method: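 Biomarker MCP-1 is measured by ELISA in primary human keratinocytes co-cultured with foreskin fibroblasts, 24 h after chemical treatment; DMSO serves as the negative control and activity baseline.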

Measured: AC50

Chain of Tumor necrosis factor (Homo sapiens) (P01375 whole entry, looked up): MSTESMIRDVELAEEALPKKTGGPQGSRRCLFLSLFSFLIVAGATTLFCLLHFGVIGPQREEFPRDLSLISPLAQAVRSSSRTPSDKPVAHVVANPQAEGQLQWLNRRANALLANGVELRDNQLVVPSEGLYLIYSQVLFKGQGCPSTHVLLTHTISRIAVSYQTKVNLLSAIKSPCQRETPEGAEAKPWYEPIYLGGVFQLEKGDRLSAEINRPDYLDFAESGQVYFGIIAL
Chain of E-selectin (Homo sapiens) (P16581 whole entry, looked up): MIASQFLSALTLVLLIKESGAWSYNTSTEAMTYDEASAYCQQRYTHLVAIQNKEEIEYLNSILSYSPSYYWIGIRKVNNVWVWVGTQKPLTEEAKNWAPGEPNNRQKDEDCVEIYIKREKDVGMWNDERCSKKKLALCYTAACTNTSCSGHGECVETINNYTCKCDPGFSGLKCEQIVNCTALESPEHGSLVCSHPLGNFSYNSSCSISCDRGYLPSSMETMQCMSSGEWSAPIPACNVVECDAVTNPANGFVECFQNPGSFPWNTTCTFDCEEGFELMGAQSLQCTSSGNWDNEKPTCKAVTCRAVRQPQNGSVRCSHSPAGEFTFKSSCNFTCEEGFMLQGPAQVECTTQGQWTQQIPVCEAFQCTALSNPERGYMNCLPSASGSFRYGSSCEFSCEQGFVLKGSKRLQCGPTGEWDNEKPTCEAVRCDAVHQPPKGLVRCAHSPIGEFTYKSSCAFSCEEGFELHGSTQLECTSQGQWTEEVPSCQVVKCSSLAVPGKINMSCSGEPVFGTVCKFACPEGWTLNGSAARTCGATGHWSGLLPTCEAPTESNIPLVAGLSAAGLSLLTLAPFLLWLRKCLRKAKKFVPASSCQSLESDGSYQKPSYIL

CC(C)(C)CC(C)(C)c1ccc(OCCOCC[N+](C)(C)Cc2ccccc2)cc1
active: [1] 3.38 µM | [2] 5 µM | [3] 5 µM | [4] 7.8 µM | [5] 7.56 µM | [6] 6.61 µM | [7] 8.5 µM | [8] 5 µM | [9] 7.38 µM | [10] 7.03 µM | [11] 9.04 µM | [12] 8.89 µM | [13] 9.18 µM | [14] 5 µM | [15] 5 µM | [16] 3.28 µM | [17] 5 µM | [18] 3.59 µM

CCOC(=O)C(C#N)=C(c1ccccc1)c1ccccc1
active: [17] 20 µM | [18] 29.8 µM
inactive: [2] | [3] | [4] | [5] | [6] | [7] | [8] | [9] | [10] | [11] | [12] | [13] | [14] | [15] | [16] | [17] | [18]

C[C@@H]1CCN(C(=O)[C@H](CCCN=C(N)N)NS(=O)(=O)c2cccc3c2NC[C@H](C)C3)[C@@H](C(=O)O)C1
not listed: [19] | [20]
inactive: all other assays above

C=C(C)C(=O)OCC(CC)(COC(=O)C(=C)C)COC(=O)C(=C)C
active: [13] 19.7 µM | [18] 19.7 µM
not listed: [19] | [20]
inactive: all other assays above

c1ccc(CCc2ccccc2)cc1
active: [1] 12.8 µM | [2] 28.5 µM | [3] 20 µM | [4] 30.9 µM | [5] 31.9 µM | [6] 20 µM | [7] 36.4 µM | [8] 32.7 µM | [10] 31.2 µM | [11] 31.1 µM | [13] 31.8 µM | [14] 30.2 µM | [15] 30.9 µM | [16] 30 µM | [17] 31.5 µM | [18] 31.7 µM
inactive: [9] | [12]

O=C(Nc1ccc2c(O)c(N=Nc3ccc(N=Nc4ccc(S(=O)(=O)O)cc4)cc3)c(S(=O)(=O)O)cc2c1)c1ccccc1
not listed: [1] | [20]
inactive: all other assays above

O=CN1CCOCC1
not listed: [1] | [19] | [20]
inactive: all other assays above

COc1cc(Cl)c(OC)cc1N
not listed: [19] | [20]
inactive: all other assays above

CC(CN=Cc1ccccc1O)N=Cc1ccccc1O (configuration not stated)
inactive: [2] | [3] | [4] | [5] | [6] | [7] | [8] | [9] | [10] | [11] | [12] | [13] | [14] | [15] | [16] | [17] | [18]
active: [6] 0.151 µM

C=CC(C)(O)CCC=C(C)C (configuration not stated)
not listed: [1] | [19]
inactive: all other assays above

CC(=O)Nc1ccc(C(=O)CCl)cc1
active: [2] 20 µM | [3] 30 µM | [4] 5.35 µM | [5] 4.61 µM | [6] 3.91 µM | [7] 9.55 µM | [8] 4.52 µM | [9] 5.89 µM | [10] 5.36 µM | [11] 5.39 µM | [12] 4.58 µM | [13] 4.35 µM | [14] 3.84 µM | [15] 4.69 µM | [16] 5.33 µM | [17] 10.6 µM | [18] 5.34 µM
